Experimental data from the supplement of paper PMC11732987, “Enantioselective OTUD7B fragment discovery through chemoproteomics screening and high-throughput optimisation” (Communications Chemistry, 2025).

Key:
Test in all cases: log2 ratio of Biotin-Ahx-Ub-VS probe labelling (fragment/DMSO); higher = less target engagement (more negative = stronger competition), active = hit call of the paper (q ≤ 0.05, log2 ratio ≤ -1)
Conditions in all cases: compound concentration: 200 uM; treatment time: 3 h
USP9X = USP9X (UniProt Q93008)
Sequence of USP9X (Q93008 whole entry, the tested form may be a part): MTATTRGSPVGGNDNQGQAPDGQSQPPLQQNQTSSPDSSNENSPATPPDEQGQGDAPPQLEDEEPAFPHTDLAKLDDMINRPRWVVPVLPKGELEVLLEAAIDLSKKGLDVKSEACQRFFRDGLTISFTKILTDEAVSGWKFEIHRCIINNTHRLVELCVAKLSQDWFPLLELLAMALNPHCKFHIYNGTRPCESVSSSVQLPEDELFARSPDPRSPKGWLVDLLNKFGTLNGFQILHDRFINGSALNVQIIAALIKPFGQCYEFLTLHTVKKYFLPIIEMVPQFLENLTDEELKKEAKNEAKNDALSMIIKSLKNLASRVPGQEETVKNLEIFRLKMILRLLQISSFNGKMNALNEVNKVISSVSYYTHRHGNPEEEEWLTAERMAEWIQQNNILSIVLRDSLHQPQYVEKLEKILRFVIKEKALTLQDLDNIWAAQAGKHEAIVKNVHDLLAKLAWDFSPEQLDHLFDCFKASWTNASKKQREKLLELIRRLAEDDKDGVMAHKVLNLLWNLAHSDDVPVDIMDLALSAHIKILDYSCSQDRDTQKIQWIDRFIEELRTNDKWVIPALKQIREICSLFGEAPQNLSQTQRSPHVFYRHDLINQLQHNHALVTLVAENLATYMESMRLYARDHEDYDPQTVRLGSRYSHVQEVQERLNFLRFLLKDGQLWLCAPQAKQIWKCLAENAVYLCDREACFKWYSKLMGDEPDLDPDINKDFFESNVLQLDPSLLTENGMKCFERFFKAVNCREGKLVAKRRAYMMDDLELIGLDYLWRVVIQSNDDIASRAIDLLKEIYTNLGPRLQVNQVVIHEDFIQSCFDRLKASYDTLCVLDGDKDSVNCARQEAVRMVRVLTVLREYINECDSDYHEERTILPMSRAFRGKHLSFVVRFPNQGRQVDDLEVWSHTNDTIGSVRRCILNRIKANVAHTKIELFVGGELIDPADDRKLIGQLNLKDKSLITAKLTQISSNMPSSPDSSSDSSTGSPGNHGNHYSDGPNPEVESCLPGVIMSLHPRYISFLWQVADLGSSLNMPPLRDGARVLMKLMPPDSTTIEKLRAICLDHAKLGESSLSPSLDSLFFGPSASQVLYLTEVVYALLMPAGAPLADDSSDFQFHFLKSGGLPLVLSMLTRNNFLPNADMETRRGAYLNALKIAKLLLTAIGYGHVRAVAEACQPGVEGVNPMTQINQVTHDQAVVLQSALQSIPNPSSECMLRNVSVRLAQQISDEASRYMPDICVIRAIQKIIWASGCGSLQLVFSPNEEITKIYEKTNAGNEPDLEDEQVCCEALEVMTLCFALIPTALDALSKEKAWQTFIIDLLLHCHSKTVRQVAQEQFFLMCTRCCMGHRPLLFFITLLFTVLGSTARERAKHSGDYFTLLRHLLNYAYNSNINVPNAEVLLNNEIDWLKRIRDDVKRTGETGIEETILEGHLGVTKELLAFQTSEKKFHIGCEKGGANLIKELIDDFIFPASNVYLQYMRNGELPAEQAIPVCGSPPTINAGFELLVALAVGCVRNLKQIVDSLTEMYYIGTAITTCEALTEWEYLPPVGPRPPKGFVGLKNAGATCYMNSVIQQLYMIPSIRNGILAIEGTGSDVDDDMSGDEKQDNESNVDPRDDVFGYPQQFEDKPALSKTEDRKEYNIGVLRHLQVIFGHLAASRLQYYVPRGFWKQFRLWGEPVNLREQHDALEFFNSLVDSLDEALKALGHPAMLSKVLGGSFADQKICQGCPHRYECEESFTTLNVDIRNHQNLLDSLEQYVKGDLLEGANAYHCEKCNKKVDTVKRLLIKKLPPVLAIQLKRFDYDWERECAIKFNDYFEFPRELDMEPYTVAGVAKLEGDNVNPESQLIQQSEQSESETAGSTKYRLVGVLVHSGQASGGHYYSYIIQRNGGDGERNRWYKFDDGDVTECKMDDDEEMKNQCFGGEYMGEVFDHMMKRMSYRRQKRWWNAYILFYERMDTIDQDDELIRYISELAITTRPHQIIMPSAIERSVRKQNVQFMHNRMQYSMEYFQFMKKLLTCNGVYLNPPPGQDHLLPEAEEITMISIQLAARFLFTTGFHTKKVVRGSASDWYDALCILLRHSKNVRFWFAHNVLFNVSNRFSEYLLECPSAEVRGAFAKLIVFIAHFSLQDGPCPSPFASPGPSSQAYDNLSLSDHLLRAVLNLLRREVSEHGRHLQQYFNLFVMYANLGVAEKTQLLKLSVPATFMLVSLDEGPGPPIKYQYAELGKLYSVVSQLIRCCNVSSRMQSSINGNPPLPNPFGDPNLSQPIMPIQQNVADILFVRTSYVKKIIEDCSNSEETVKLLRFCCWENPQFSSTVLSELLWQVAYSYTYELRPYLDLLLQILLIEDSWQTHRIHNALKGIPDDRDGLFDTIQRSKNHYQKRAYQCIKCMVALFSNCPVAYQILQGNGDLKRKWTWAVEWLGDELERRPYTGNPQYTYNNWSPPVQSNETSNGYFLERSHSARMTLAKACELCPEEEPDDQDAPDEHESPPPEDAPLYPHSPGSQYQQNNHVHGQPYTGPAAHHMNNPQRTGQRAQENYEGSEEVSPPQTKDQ
Outline: (§1)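 HEK293T lysate (495 µg per sample, in Tris/CHAPS/IGEPAL buffer with protease inhibitors) was treated in triplicate with fragment at 200 µM or with DMSO for 3 h. It was then treated with Biotin-Ahx-Ub-VS (0.5 µM final) for 1 h. Labelled DUBs were NeutrAvidin-enriched, digested with LysC and trypsin, and run by diaPASEF LC-MS/MS. Spectronaut label-free quantities were global-median-normalised. Values are average log2 ratios fragment/DMSO by unpaired t-test, using proteins with ≥2 unique peptides.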

UniProt O00487 = target: UniProt O00487
Sequence of UniProt O00487 (O00487 whole entry): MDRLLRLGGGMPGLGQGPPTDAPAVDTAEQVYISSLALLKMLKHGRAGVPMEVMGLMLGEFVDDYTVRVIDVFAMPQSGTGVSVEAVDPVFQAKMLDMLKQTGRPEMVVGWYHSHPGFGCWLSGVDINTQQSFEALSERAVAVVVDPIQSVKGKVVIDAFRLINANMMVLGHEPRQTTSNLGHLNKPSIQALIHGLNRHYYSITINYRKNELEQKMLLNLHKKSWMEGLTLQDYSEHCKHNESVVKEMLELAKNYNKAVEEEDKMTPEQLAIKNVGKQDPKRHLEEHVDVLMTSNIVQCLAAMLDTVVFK
Outline: as §1

UniProt O00507 = target: UniProt O00507
Outline: as §1

UniProt P51784 = target: UniProt P51784
Sequence of UniProt P51784 (P51784 whole entry): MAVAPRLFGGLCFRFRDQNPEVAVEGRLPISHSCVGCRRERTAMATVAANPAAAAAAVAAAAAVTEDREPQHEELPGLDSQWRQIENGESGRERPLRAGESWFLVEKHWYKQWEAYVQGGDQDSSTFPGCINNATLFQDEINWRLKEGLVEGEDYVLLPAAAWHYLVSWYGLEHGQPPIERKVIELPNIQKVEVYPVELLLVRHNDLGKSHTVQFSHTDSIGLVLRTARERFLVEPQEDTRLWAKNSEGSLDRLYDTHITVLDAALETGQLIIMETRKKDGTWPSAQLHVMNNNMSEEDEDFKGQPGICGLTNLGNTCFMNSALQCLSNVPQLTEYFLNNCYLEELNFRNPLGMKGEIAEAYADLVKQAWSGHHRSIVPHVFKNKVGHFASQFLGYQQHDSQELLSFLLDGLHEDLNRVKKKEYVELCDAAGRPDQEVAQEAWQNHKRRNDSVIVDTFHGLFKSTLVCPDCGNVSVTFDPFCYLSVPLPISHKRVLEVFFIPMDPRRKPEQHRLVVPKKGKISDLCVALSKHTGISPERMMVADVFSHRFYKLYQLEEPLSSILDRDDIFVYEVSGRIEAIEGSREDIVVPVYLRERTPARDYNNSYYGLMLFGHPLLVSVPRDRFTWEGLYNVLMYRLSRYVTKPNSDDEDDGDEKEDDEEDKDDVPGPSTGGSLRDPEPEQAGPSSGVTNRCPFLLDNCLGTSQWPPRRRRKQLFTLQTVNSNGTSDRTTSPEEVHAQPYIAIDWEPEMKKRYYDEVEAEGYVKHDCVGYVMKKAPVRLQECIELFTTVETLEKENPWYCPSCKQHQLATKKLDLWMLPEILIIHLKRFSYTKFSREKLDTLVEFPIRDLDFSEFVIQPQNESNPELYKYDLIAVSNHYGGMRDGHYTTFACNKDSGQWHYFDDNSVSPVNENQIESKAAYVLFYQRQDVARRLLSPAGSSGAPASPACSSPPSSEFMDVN
Outline: as §1

UniProt Q5T2D3 = target: T1, UniProt Q5T2D3
T1 sequence (whole entry): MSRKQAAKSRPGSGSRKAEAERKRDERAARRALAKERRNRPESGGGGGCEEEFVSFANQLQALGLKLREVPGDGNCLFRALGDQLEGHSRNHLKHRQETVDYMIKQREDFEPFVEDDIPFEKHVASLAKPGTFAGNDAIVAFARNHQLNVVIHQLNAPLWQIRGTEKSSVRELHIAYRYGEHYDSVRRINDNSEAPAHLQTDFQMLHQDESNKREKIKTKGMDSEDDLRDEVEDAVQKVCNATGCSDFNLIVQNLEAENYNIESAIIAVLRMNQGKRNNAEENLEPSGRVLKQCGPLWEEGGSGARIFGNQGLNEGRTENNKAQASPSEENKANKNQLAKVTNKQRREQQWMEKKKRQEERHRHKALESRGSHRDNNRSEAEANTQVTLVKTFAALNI
Outline: as §1

UniProt Q8TE49 = target: T2, UniProt Q8TE49
T2 sequence (whole entry): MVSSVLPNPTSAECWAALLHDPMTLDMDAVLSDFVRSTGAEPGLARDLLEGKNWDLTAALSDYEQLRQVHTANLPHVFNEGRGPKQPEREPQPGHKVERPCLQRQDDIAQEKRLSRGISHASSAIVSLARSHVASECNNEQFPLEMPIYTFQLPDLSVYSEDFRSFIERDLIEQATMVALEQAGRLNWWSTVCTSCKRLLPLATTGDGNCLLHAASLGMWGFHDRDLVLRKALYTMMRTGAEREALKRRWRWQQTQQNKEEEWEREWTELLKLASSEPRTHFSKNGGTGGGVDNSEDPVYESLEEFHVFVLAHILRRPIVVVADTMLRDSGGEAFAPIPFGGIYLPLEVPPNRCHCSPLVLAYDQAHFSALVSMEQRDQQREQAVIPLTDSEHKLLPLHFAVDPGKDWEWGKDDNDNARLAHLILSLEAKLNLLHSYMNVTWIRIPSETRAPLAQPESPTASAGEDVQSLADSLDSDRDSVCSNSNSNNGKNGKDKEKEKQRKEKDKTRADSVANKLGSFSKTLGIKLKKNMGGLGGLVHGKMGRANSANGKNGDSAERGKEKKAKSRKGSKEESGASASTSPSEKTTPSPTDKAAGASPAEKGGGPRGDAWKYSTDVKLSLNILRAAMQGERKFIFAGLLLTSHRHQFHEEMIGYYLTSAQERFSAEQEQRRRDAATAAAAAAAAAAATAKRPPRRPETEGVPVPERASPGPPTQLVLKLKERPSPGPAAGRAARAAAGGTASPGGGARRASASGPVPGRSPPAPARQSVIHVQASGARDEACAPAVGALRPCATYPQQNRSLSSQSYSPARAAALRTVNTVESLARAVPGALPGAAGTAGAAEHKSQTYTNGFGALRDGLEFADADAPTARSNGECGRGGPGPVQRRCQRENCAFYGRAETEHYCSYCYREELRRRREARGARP
Outline: as §1

UniProt Q9P2H5 = target: T3, UniProt Q9P2H5
T3 sequence (whole entry): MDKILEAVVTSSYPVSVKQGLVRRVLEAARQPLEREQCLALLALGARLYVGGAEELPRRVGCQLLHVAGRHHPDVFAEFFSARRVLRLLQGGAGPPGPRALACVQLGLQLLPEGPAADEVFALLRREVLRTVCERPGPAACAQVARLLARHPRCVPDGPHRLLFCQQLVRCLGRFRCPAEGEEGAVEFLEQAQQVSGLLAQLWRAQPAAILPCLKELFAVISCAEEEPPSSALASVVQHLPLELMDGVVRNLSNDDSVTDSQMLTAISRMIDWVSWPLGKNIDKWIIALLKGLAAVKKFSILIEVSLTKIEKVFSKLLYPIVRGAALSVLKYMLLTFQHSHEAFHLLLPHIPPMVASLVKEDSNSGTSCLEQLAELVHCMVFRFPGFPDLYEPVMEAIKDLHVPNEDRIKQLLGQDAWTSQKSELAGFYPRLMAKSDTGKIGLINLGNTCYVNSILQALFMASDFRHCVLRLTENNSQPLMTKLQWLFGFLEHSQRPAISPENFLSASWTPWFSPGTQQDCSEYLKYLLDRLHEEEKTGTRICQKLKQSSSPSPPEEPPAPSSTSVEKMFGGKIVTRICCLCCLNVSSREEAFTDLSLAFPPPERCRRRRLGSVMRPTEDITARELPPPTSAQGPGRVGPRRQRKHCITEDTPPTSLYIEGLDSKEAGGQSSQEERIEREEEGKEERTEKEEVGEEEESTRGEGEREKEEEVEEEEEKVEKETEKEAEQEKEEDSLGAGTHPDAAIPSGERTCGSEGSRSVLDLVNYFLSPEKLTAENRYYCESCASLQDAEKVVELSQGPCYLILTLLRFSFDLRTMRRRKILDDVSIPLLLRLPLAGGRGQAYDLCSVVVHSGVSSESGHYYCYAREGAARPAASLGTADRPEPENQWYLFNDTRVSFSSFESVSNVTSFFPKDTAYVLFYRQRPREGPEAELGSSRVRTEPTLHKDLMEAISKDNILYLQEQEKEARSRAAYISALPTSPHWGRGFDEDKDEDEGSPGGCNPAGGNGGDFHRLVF
Outline: as §1

UniProt Q9UGI0 = target: T4, UniProt Q9UGI0
T4 sequence (whole entry): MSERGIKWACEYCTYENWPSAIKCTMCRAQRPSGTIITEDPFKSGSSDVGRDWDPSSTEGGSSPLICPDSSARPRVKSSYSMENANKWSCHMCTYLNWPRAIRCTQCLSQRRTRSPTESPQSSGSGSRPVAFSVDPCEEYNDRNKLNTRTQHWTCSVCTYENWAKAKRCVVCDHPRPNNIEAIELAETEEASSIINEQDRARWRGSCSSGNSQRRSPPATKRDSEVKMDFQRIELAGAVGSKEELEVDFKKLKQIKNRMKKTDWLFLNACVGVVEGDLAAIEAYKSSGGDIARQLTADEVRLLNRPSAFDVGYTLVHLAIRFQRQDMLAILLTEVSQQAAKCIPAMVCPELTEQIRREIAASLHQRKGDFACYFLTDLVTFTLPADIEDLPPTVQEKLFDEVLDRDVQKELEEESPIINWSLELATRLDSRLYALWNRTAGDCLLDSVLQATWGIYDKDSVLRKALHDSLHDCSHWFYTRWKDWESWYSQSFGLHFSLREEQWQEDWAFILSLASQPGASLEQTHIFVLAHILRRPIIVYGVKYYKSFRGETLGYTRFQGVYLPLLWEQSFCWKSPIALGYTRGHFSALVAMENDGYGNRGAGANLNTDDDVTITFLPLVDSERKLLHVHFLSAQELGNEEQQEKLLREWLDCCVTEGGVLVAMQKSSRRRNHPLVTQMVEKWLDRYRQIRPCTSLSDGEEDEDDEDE
Outline: as §1

YOD1 = target: T5, YOD1 (UniProt Q5VVQ6)
T5 sequence (whole entry): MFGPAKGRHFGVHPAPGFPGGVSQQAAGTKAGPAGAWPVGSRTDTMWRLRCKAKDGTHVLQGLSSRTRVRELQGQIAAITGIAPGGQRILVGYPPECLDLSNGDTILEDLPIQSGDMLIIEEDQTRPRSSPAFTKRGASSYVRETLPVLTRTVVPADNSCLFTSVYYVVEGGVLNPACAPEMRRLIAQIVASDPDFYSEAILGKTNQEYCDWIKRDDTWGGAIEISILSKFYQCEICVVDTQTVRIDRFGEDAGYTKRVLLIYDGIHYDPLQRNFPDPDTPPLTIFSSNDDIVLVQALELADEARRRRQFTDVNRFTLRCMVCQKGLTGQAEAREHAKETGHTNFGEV
Outline: as §1

Measured: log2 ratio of Biotin-Ahx-Ub-VS probe labelling

C/C(=C\CNC(=O)CCl)c1cnn(C)c1.Cl
inactive: USP9X -0.138 | UniProt O00487 -0.0232 | UniProt O00507 -0.224 | UniProt P51784 -0.391 | UniProt Q5T2D3 -0.0109 | UniProt Q8TE49 -0.499 | UniProt Q9P2H5 -0.465 | UniProt Q9UGI0 -0.0207 | YOD1 -0.155
